Results on 69 compounds are retold here after ChEMBL document CHEMBL3988442, “University of Dundee, Small-Polar-MMV Screening Library” (2021).

Structures are written as SMILES. Out of some 69,000 compounds screened, about 420 (0.61%) showed an effect of 50% or more. Only a selection was taken, and strong results are over-represented in it overall.

For the assay, the target named is T1, Histidine--tRNA ligase (Leishmania infantum) (UniProt A4I591).
T1 sequence (whole entry): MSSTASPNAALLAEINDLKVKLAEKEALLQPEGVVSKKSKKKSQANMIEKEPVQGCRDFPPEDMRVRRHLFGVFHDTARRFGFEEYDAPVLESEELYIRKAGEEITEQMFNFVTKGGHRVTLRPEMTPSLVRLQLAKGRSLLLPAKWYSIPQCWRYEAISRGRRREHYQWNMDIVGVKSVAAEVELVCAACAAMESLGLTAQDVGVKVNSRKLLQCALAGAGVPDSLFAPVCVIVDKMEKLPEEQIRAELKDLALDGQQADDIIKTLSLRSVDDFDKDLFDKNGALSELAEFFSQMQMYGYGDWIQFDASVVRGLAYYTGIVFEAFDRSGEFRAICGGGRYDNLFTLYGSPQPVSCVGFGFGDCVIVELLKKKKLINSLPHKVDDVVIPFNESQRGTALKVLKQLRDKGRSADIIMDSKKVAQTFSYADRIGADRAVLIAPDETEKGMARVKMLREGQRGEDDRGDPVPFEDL
As to the kind of experiment: Leishmania infantum Histidine tRNA synthetase (LdHisRS). It counts as functional. Set-up: scale not given: in the data most compounds retested in dose-response had high values. As to conditions: 30 µM.
On to `Cc1cnccc1NC(=O)CCc1ccsc1`, for which the Percent Effect was 9.33%.
In the case of `COC[C@@]12CC[C@@H](N3CCOCC3)C[C@H]1CCN(c1cc(C)ccn1)C2`, the Percent Effect amounted to 19.4%.
The result for `Cn1cnc2c1CCN(Cc1csc(-c3ccccc3)n1)C2` reads 15.7%.
As for `CCCn1nc2c(cc1=O)CN(Cc1nc(C)c(C)o1)CC2`, the figure is 13.2%; as for `Cn1nc2c(cc1=O)CN(Cc1nc(C(C)(C)C)no1)CC2`, 82.4%; as for `O=C(NCC1CCCO1)c1nc2c(s1)CCCN2CC1CC1` (centres undefined), 29.2%.
Take `COc1cccc(CN(C)C(=O)CN2CC(n3nc(C)cc3C)C2)c1`: the Percent Effect is 62.9%.
The result for `CC(C)N1CCN2C(=O)N(C3CCCCC3)C[C@H]2C1` reads 18.9%.
The result for `COc1cc(N2C[C@H]3CCC[C@@H](CN4CCOCC4)[C@H]3C2)ncn1` reads 17.4%; that for `CC(=O)N1C[C@@H]2CC[C@H](C1)N(C(=O)CCc1n[nH]c3c1CCCC3)C2`, 17.7%.
Consider `Cn1cc(NS(=O)(=O)c2ccc(F)c(F)c2)ccc1=O`, for which the Percent Effect amounted to 47.3%.
The result for `O=C(c1ccc2[nH]ccc2c1)N1CCn2cnc(COCC3CC3)c2C1` reads 61.2%.
As for `CCN1CCc2cc(-c3cncn3CCNC3CCS(=O)(=O)C3)ccc21` (centres undefined), the figure is 29.6%.
For the compound `O=S(=O)(CCCn1cncn1)Cc1ccccc1Cl`, the Percent Effect was 19.7%.
As for `N#Cc1ccc(N2CCCC3(CCN(c4cccnc4)CC3)C2)cc1`, the figure is 51.4%; as for `CN(CC(O)CO)c1nc(-c2cccnc2)nc2c1CCNC2` (centres undefined), 7.85%; as for `COCCN(CC1CC1)c1nc(CCN)nc2sc(C)c(C)c12`, 32.7%.
For `COc1cc(N2C[C@@H]3COC[C@]3(C(=O)NCc3ccccn3)C2)ncn1`, the Percent Effect is 5.26%.
The result for `CC(C)NC(=O)N1CC[C@H]2[C@H]1CCN2c1ncccn1` reads 15.4%; that for `Cn1ccnc1CN1CCN(Cc2ccccc2)[C@@H]2CS(=O)(=O)C[C@@H]21`, 5.59%; that for `Cc1ccc(CN2C[C@H]3C[C@H](C(=O)Nc4cccnc4)[C@@H](C2)O3)cc1`, 22%.
The result for `CC(=O)Cc1c(C)nn(-c2cncc(C(N)=O)c2)c1C` reads 16.5%; that for `Cc1ccc(CN2C[C@@H]3CN(CC4CCOCC4)CCO[C@@H]3C2)s1`, 19%; that for `Cn1cc(NC(=O)C2CC(c3ccccc3)C2)ccc1=O` (centres undefined), 71.3%.
As for `O=C(c1ccc(F)cc1)N1C[C@@H]2OCCN(c3ncccn3)[C@@H]2C1`, the figure is 18.9%.
As to `CCC(=O)Nc1cc(Br)cnc1OCC(F)(F)F`, the Percent Effect amounted to 14%.
In the case of `Cc1ccc(Cl)cc1NC(=O)Cn1cc(C(=O)O)ccc1=O`, the Percent Effect came out at 6.67%.
Turning to `CCC(C#N)NC(=O)c1sccc1OC` (centres undefined), the Percent Effect amounted to 10.6%.
On to `O=S(=O)(CCCn1cncn1)Cc1cccc(F)c1`, for which the Percent Effect came out at -11.8%.
Regarding `CCCn1cc(NC(=O)c2cccc3cccnc23)ccc1=O`, the Percent Effect was determined as 75.9%.
The result for `COc1cc(CN2C[C@@H]3CNC(=O)[C@H](C)[C@@H]3C2)cc(OC)c1` reads 21.1%; that for `CN(Cc1ccco1)[C@@H]1CN(C(=O)c2cnccn2)C[C@@H]2CCCO[C@@H]21`, 11.3%; that for `CCN1CC[C@@]2(C(=O)N(C)C)CCN(C(=O)NC(C)C)CC[C@@H]12`, 15.5%.
The result for `CO[C@H]1CN(C(=O)c2ccc[nH]2)[C@@H]2COC[C@H]12` reads -140%.
Regarding `Cc1cnccc1N1CCCN(C(=O)CCCn2ccnc2C)CC1`, the Percent Effect worked out at 12.9%.
Regarding `Cc1ccnc(C(=O)N2C[C@@H]3CN(S(C)(=O)=O)CCO[C@@H]3C2)c1`, the Percent Effect came to 8.77%.
As for `CCn1nc2c(cc1=O)CN(Cc1cc(C)on1)CC2`, the figure is 21.2%; as for `COc1ccc(-c2noc(CN3CCc4cncnc4C3)n2)cc1`, 50.4%.
As for `Fc1ccc(N2CCC3(CC2)CC(OCc2cccnc2)CO3)cc1` (centres undefined), the Percent Effect is 56.1%.
In the case of `O=C(Nc1c(N2CCCC2)cccc1N1CCCC1)c1cnccn1`, the Percent Effect was 30.8%.
The result for `Cc1nn(C)cc1C(=O)N1CCC(CSc2ccccc2)C1` (centres undefined) reads 11%.
The result for `CS(=O)(=O)N1C[C@@H]2CC[C@H](C1)N(C(=O)Cn1ccc3ccccc31)C2` reads 11.6%; that for `CNC(=O)CN1CC[C@H]2CN(C(=O)c3ccc(C)cc3)C[C@H]2C1`, 9.72%; that for `CCn1nnc2c1C(COC)CN(Cc1ccco1)C2` (centres undefined), 52.8%.
As to `O=C(c1ccnnc1)N1C[C@@H](OCc2cccnc2)[C@H]2OCCC[C@H]21`, the Percent Effect turned out to be 22.9%.
For the compound `c1ccc(CN2CC[C@@H]3O[C@H](COCc4ccncc4)CC[C@@H]32)nc1`, the Percent Effect is 10.9%.
For `Cc1ccccc1-c1noc(CN2CCc3cncnc3C2)n1`, the Percent Effect amounted to -42.2%.
The result for `O=C1[C@@H]2CCN(Cc3ccoc3)C[C@@H]2OCCN1c1ccccc1` reads 9.49%; that for `Cc1c(CN2CCOCC2)c(O)n(CCO)c(=O)c1C#N`, 47.4%; that for `Cc1ccc(C)c(OC(C)C(=O)NCCNc2cccnc2)c1` (centres undefined), 60.6%.
As for `c1coc(-c2[nH]c3ncccc3c2CN2CCCOCC2)c1`, the figure is 30.4%.
As for `CC(=O)N1CCO[C@@H]2CN(S(=O)(=O)c3ccc(F)cc3)CC[C@@H]2C1`, the figure is 17%; as for `CN(C)S(=O)(=O)N1CC[C@]2(O)CCN(CCCc3cccnc3)C[C@@H]2C1`, 18.4%.
As to `Cc1ccc(-c2nc(CN3CCc4cnc(C)nc4C3)no2)cc1`, the Percent Effect stood at 21.4%.
`O=C(Cc1cccc(F)c1)N1C[C@H]2CN(Cc3cccnc3)C[C@H]2C1`: the Percent Effect was 3.85%.
The result for `Clc1ccc(C2(CNC3=NCCN3)CCCC2)cc1` reads 35.7%; that for `CCC(=O)NCC(=O)Nc1c(C)cnn1Cc1cc(F)ccc1F`, 14.5%; that for `CN1[C@H](CN2CCCC2)C[C@@H]2CN(C(=O)c3ccsc3)CC[C@@H]21`, 0.917%.
As for `CCS(=O)(=O)N1CCC2(CC1)CC[C@@]1(C(=O)NC)CN(C(C)=O)C[C@@H]21`, the figure is 19.7%; as for `CC1CCCN(Cc2coc(-c3cccc(F)c3)n2)C1` (centres undefined), 13.7%.
As for `Cn1ccc(CS(=O)(=O)Cc2cccc(F)c2)cc1=O`, the figure is 18.8%.
For the compound `Cc1cc(CNc2ccc3nc(C4CC4)sc3c2)no1`, the Percent Effect came out at 27.6%.
As to `OCCN1CCC2(CCc3cc(-c4ccoc4)ccc32)CC1`, the Percent Effect was determined as 24%.
In the case of `Cc1c(CN2CCCCC2)c(O)n(CCCO)c(=O)c1C#N`, the Percent Effect turned out to be 45.4%.
The result for `O=C1CC(c2ccc(C(=O)O)cc2)c2ncn(-c3ccc(Cl)cc3)c2N1` (centres undefined) reads 55%.
The result for `Cc1cc(C(=O)NCC(F)(F)F)c2c(C3CCNCC3)noc2n1` reads 19.3%; that for `O=C(CCc1n[nH]c2c1CCCC2)N1C[C@@H]2CC[C@H](C1)N(CC1CC1)C2`, 56.5%.
Regarding `O=C(N1CCOCC1)[C@@]12CCO[C@@H]1CCN(C1CCCCC1)C2`, the Percent Effect was found to be 20.5%.
As for `Cc1cccc(COC[C@@H]2CC[C@H]3[C@H](CCN3Cc3ccco3)O2)n1`, the figure is 13.3%.
